An excerpt weighted towards active compounds, which were near 3.1% of everything screened.
RAD52 anneal inh: RAD52 DNA annealing inhibitors, primary screen, biochemical, FRET, single point, set 2 | 360,000 compounds, 0.46% hits | recombinant RAD52 DNA annealing, FRET fluorescence | inhibition, % at 18.7 µM;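 active = every replicate showing at least 50% inhibition; inconclusive = mean inhibition at least 50% but not in every replicate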
RAD54 branch: inhibitors of human RAD54 branch migration, primary screen, biochemical, fluorescence, single point. inhibition, % at 10.4 µM. DNA repair and recombination protein RAD54-like (Homo sapiens), Q92698. 360,000 compounds, 0.14% hits. RAD54 Holliday junction branch migration, FAM/BHQ fluorescence;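 active = mean normalized replicate activity at least 40 and at least half of replicates scoring 40 or more; inconclusive = only one of the two criteria met; inactive = mean below 40 and under half of replicates reaching 40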;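 also: inhibitors cause a drop in the FAM fluorescence signal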
dFosB activator: activators of delta FosB homodimer, primary screen, biochemical, fluorescence polarization, TAMRA-CDK5 oligo, single point; Protein FosB (Mus musculus), P13346; purified delta FosB; percent of positive-control signal above neutral wells; activation, % at 25 µM; 340,000 compounds, 0.99% hits; AID 493131, 2011;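 active = mean activation above about 17%, with every replicate also reaching it, limit read from the data, passing the limit was not always enough; inconclusive = only one of the two conditions met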
Target sequence (P13346 whole entry, looked up): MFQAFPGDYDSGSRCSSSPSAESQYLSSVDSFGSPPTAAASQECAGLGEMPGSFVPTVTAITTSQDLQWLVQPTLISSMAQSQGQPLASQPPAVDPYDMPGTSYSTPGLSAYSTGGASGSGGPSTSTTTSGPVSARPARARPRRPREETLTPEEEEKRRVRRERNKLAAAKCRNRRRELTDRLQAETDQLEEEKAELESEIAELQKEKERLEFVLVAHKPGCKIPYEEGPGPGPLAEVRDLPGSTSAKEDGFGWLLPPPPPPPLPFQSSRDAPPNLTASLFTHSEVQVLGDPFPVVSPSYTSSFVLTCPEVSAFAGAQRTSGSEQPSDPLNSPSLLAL
MLL AF4-AF9 inh: inhibitors of AF4 peptide binding to AF9, primary screen, biochemical, AlphaScreen, biotin-AF4 peptide, FLAG-AF9, single point; inhibition, % at 10 µM; 350,000 compounds, 0.47% hits;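 active = every replicate reaching a set inhibition limit, whatever the replicate mean, cut at about 25% in these data; inconclusive = mean inhibition reaches that limit but some replicates miss it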
DENV2 CPE rescue: inhibitors of DENV2 cytopathic effect, primary screen, cell-based, plate reader, single concentration; 350,000 compounds, 1.7% hits; CPE inhibition, % at 9.99 µM; AID 651640, 2012; DENV2-infected cells, cytopathic effect rescue; in the data active = CPE inhibition above about 20%, passing the limit was not always enough; inconclusive = no clear call, values can overlap the other calls; tested in BHK-21 cells
GSIS activator: GLuc luminescence reporter in INS-1E cells, primary screen for activators of glucose-dependent secretion of insulin | 370,000 compounds, 0.61% hits | AID 743287, 2014 | activation, % at 16.6 µM | INS-1E GLuc reporter insulin secretion, 2-3 h;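 active = lowest replicate activation of at least 40%, so every replicate reaches that level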
Numbers stand for hits; 0 = inactive; ? = inconclusive; - = no result given; ! = not confirmed by another sample.

SMILES	RAD52 anneal inh	RAD54 branch	dFosB activator	MLL AF4-AF9 inh	DENV2 CPE rescue	GSIS activator
COc1cccc(S(=O)(=O)N[C@H]2C=C[C@H](CC(=O)NCc3ccncc3)O[C@H]2CO)c1	0	-	-	0	28	0
CCCNC(=O)NC[C@H]1[C@H](c2ccc(C3=CCCC3)cc2)[C@H](CO)N1C(=O)CC	0	0	-	0	0	0
C[C@@H]1CCCCO[C@H](CN(C)C(=O)Cc2ccccc2)[C@H](C)CN([C@@H](C)CO)C(=O)c2cc(NC(=O)Nc3ccc(C(F)(F)F)cc3)ccc2O1	0	0	-	0	44	0
CN(C)CCCNC(=O)C[C@@H]1CC[C@H](NC(=O)c2ccccc2F)[C@@H](CO)O1	0	0	-	0	0	0
COc1cc(-c2ccc3c(=O)c4ccccc4sc3c2)cc(OC)c1OC	0	0	0	0	0	0
COc1ccc(OC)c(-c2c3cc(O)c(=O)cc-3oc3cc(O)c(O)cc23)c1	-	-	46	-	-	-
CO[C@@H]1CN(C)C(=O)c2cc(NS(=O)(=O)c3ccccc3Cl)ccc2OC[C@@H](C)NC[C@@H]1C	0	0	-	0	0	0
CC1CCN(S(=O)(=O)c2ccc(C(=O)OCc3ccc4c(c3)OCO4)cc2)CC1	-	0	0	-	-	142
Cc1cccc(OCC(=O)Nc2ccc(N3CCN(C(=O)c4ccccc4)CC3)cc2)c1C	0	0	0	0	43	0
COc1cccc(-c2ccc(C3[C@@H]4CN(C(=O)c5ccc(F)cc5)C[C@H]3N4)cc2)c1 (stereo partly drawn)	52.0	-	-	0	0	0
CCCC(=O)Nc1ccc(NC(=S)NC(=O)c2cccs2)cc1	0	-	0	0	0	0
CCc1nc2n[nH]c(N)c2c2c1CCCC2	-	0	0	-	-	121
CC(C)Cc1nc2c(nnn2Cc2ccccc2F)c(=O)[nH]1	0	-	0	37.7	0	0
CCc1nc(Sc2nnnn2-c2ccccc2)c2c3c(sc2n1)CCCC3	0	-	0	47	0	0
CC(C)CC#Cc1ccc2c(c1)O[C@H](CN(C)C(=O)c1ccccc1F)[C@@H](C)CN([C@@H](C)CO)S2(=O)=O	0	0	-	0	32	0
O=C(C[C@@H]1C[C@@H]2c3cc(NC(=O)NC4CCCC4)ccc3O[C@@H]2[C@H](CO)O1)NCc1ccccc1	-	-	-	-	-	0
CCC(CC)C(=O)Nc1cccc(C(=O)Nc2ccc(S(N)(=O)=O)cc2)c1	0	-	0	0	0	0
CCOC(=O)c1ccc(NC(=O)CC2S/C(=N/N=C/c3c[nH]c4ccccc34)NC2=O)cc1 (stereo not drawn)	-	-	0	-	-	0
O=C(C[C@H]1CC[C@H](NC(=O)c2ccc3c(c2)OCO3)[C@@H](CO)O1)NC1Cc2ccccc2C1	0	0	-	0	0	0
COC(=O)C(CC#Cc1ccc2c(c1)[C@]1(C(=O)N2)[C@H](c2ccccc2OCCO)N2[C@H](c3ccccc3)[C@H](c3ccccc3)OC(=O)[C@H]2[C@@H]1C(=O)N1CCN(c2ncccn2)CC1)C(=O)OC	0	0	-	0	0	-
C[C@H](CO)N1C[C@H](C)[C@H](CN(C)Cc2ccc(Oc3ccccc3)cc2)Oc2ccc(NC(=O)Nc3ccc4c(c3)OCO4)cc2C1=O	0	0	-	0	0	0
Cc1cc(Br)cc(Cl)c1OC(=O)c1ccncc1	0	0	0	0	0	94
Cc1ccc(Cn2ccsc2=NC(=O)CCl)cc1	0	-	0	0	0	63.3
COc1ccccc1NCC(=O)N/N=C(\C)c1ccc(Br)s1	0	0	0	0	23	0
C[C@@H]1CCCCO[C@H](CN(C)C(=O)NC2CCCCC2)[C@@H](C)CN([C@H](C)CO)C(=O)c2cc(NS(=O)(=O)c3ccccc3)ccc2O1	0	0	-	0	0	0
SMILES	RAD52 anneal inh	RAD54 branch	dFosB activator	MLL AF4-AF9 inh	DENV2 CPE rescue	GSIS activator
C[C@H]1CN([C@@H](C)CO)C(=O)c2cc(C#CC(C)(C)O)cnc2O[C@@H]1CN(C)Cc1cncnc1	0	0	-	0	0	0
C[C@H]1CN([C@@H](C)CO)C(=O)c2cccc(NC(=O)C3CCCCC3)c2O[C@@H]1CN(C)C(=O)Nc1ccc(C(F)(F)F)cc1	0	0	-	0	0	0
COc1ccc(/C=N/n2c(=O)[nH]c3c([nH]c4ccc(C)cc43)c2=O)cc1CN1CCOCC1	0	-	0	0	0	0
Cc1ccc(NC(=O)CC2S/C(=N/N=C3/NC(=O)CS3)NC2=O)cc1 (stereo not drawn)	0	-	0	0	0	0
Cc1ccccc1-c1cnc2c(c1)C(=O)N([C@H](C)CO)C[C@H](C)[C@@H](CN(C)C(=O)CC1CC1)O2	0	0	-	0	0	0
O=C(CCc1ccccc1)NNC(=O)COc1ccccc1Cl	0	0	0	0	0	137.0
C[C@@H]1CN([C@@H](C)CO)C(=O)Cc2cc(NC(=O)CCCCCC(=O)Nc3ccccc3N)ccc2O[C@@H]1CN(C)Cc1ccc(C(F)(F)F)cc1	0	0	-	0	96	0
C[C@H](CO)N1C[C@H](C)[C@@H](CN(C)Cc2ccc(Oc3ccccc3)cc2)Oc2ccc(N(C)C)cc2C1=O	0	0	-	37	0	0
COc1ccccc1CNc1nc(-c2cc(C)n(C)c2C)cs1	-	-	18	-	-	-
Cc1nc2n[nH]c(N)c2c2c1COC(C)(C)C2	-	0	0	-	-	0
CCCCNC(=O)CCC(=O)Nc1ccc2nc(N3CCN(C)CC3)cc(C)c2c1	0	0	0	0	0	0
Cc1ccc(-c2nc(SCC(=O)c3c(N)n(C4CC4)c(=O)[nH]c3=O)n[nH]2)cc1	0	0	0	0	?	-
CCN(CC)CCNc1ccnc2cc(Cl)ccc12	0	0	0	0	0	0
Cc1noc(C)c1NC(=O)Nc1ccc2c(c1)C(=O)N([C@@H](C)CO)C[C@@H](C)[C@H](CN(C)C(=O)C1CCCCC1)OCCCC[C@@H](C)O2	0	0	-	0	0	0
COc1cccc(CN2C[C@@H]3N[C@H](C2)C3c2ccc(-c3ccc(C#N)cc3)cc2)c1 (stereo partly drawn)	71!	-	-	0	0	0
Cc1ccc(/C=C2/NC(=O)N(Cc3ccc(Br)cc3)C2=O)o1	-	0	0	-	-	57
O=C(Nc1ccc2c(c1)OCO2)N[C@@H]1CC[C@H](CCNC(=O)C2CCC2)O[C@@H]1CO	0	0	-	0	32	0
O=C([C@H]1[C@H](CO)[C@H]2Cn3c(ccc(/C=C/c4ccccc4)c3=O)[C@@H]1N2)N1CCCCC1	0	0	-	0	0	0
O=C(Nc1cccc(Cl)c1)Nc1nnc(CSCCOc2ccc(Cl)cc2)s1	-	0	0	-	-	54.2

Assay outcomes from PubChem.
